# Test results from the supplement of paper PMC8728848.
# Only a selection was taken, and the strongest signals are over-represented in it overall.
# Experiments:
# Assay in all cases: glycan array binding signal (z-score within array); higher = stronger binding
# Settings in all cases: glycan notation: IUPAC condensed, linker removed
# [1] = molecular target: Fuc(a1-2)Gal(b1-3)GalNAc(b1-3)Gal
# Summary of the method: (§1)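 Arrays were curated from the Consortium for Functional Glycomics database, 3228 in total, and kept only where the protein sequence was available. Binding is expressed as a within-array Z-score. This score was averaged across arrays of the same protein sequence at different concentrations or buffers and across linkers, and negative values can be read as non-binding.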
# Fuc(a1-2)Gal(b1-4)Glc6S = molecular target: Fuc(a1-2)Gal(b1-4)Glc6S
# Summary of the method: as §1
# [2] = molecular target: Fuc(a1-2)Gal(b1-4)GlcNAc(b1-3)GalNAc
# Summary of the method: as §1
# [3] = molecular target: Fuc(a1-2)Gal(b1-4)[Fuc(a1-3)]GlcNAc(b1-2)Man(a1-3)[Fuc(a1-2)Gal(b1-4)[Fuc(a1-3)]GlcNAc(b1-2)Man(a1-6)]Man(b1-4)GlcNAc(b1-4)[Fuc(a1-6)]GlcNAc
# Summary of the method: as §1
# [4] = molecular target: Fuc(a1-2)Gal(b1-4)[Fuc(a1-3)]GlcNAc(b1-3)Gal(b1-4)[Fuc(a1-3)]GlcNAc(b1-3)Gal(b1-4)[Fuc(a1-3)]GlcNAc
# Summary of the method: as §1
# [5] = molecular target: Fuc(a1-2)Gal(b1-4)[Fuc(a1-3)]GlcNAc(b1-3)[Neu5Ac(a2-6)Gal(b1-4)GlcNAc(b1-6)]Gal(b1-4)Glc
# Summary of the method: as §1
# [6] = molecular target: Fuc(a1-2)[Gal(a1-3)]Gal(b1-4)GlcNAc(b1-6)GalNAc
# Summary of the method: as §1
# [7] = molecular target: Fuc(a1-2)[Gal(a1-3)]Gal(b1-4)[Fuc(a1-3)]GlcNAc(b1-3)GalNAc
# Summary of the method: as §1
# [8] = molecular target: Fuc(a1-2)[GalNAc(a1-3)]Gal(b1-3)GalNAc(b1-3)Gal(a1-4)Gal(b1-4)Glc
# Summary of the method: as §1
# [9] = molecular target: Fuc(a1-2)[GalNAc(a1-3)]Gal(b1-3)GlcNAc(b1-3)GalNAc
# Summary of the method: as §1
# [10] = molecular target: Fuc(a1-2)[GalNAc(a1-3)]Gal(b1-4)GlcNAc(b1-2)Man(a1-3)[Fuc(a1-2)[GalNAc(a1-3)]Gal(b1-4)GlcNAc(b1-2)Man(a1-6)]Man(b1-4)GlcNAc(b1-4)GlcNAc
# Summary of the method: as §1
# [11] = molecular target: Fuc(a1-2)[GalNAc(a1-3)]Gal(b1-4)[Fuc(a1-3)]GlcNAc(b1-3)GalNAc
# Summary of the method: as §1
# [12] = molecular target: Fuc(a1-3)[Gal(b1-4)]GlcNAc(b1-6)[Neu5Ac(a2-3)Gal(b1-3)]GalNAc
# Summary of the method: as §1
# [13] = molecular target: Gal(a1-4)Gal(b1-4)GlcNAc(b1-3)Gal(b1-4)Glc
# Summary of the method: as §1
# Gal(b1-3)Gal = molecular target: Gal(b1-3)Gal
# Summary of the method: as §1
# [14] = molecular target: Gal(b1-3)GalNAc(a1-3)[Fuc(a1-2)]Gal(b1-4)Glc
# Summary of the method: as §1
# [15] = molecular target: Gal(b1-3)GalNAc(b1-4)Gal(b1-4)Glc
# Summary of the method: as §1
# [16] = molecular target: Gal(b1-3)GlcNAc(a1-3)Gal(b1-4)GlcNAc
# Summary of the method: as §1
# [17] = molecular target: Gal(b1-3)[Neu5Ac(a2-6)]GlcNAc(b1-4)Gal(b1-4)Glc
# Summary of the method: as §1
# [18] = molecular target: Gal(b1-4)GlcNAc(b1-2)Man(a1-3)[Gal(b1-4)GlcNAc(b1-2)Man(a1-6)]Man(b1-4)GlcNAc(b1-4)[Fuc(a1-6)]GlcNAc
# Summary of the method: as §1
# [19] = molecular target: Gal(b1-4)GlcNAc(b1-2)Man(a1-3)[Gal(b1-4)GlcNAc(b1-2)Man(a1-6)][Gal(b1-4)GlcNAc(b1-4)]Man(b1-4)GlcNAc(b1-4)[Fuc(a1-6)]GlcNAc
# Summary of the method: as §1
# [20] = molecular target: Gal(b1-4)GlcNAc(b1-2)Man(a1-3)[GlcNAc(b1-4)][Gal(b1-4)GlcNAc(b1-2)Man(a1-6)]Man(b1-4)GlcNAc(b1-4)GlcNAc
# Summary of the method: as §1
# [21] = molecular target: Gal(b1-4)GlcNAc(b1-2)Man(a1-3)[Man(a1-6)]Man(b1-4)GlcNAc(b1-4)GlcNAc
# Summary of the method: as §1
# [22] = molecular target: Gal(b1-4)GlcNAc(b1-2)[Gal(b1-4)GlcNAc(b1-4)]Man(a1-3)[GlcNAc(b1-4)][Gal(b1-4)GlcNAc(b1-2)Man(a1-6)]Man(b1-4)GlcNAc(b1-4)GlcNAc
# Summary of the method: as §1
# [23] = molecular target: Gal(b1-4)GlcNAc(b1-3)Gal(b1-4)GlcNAc(b1-3)[Gal(b1-4)GlcNAc(b1-3)Gal(b1-4)GlcNAc(b1-6)]GalNAc
# Summary of the method: as §1
# Gal3S6S(b1-4)GlcNAc6S = molecular target: Gal3S6S(b1-4)GlcNAc6S
# Summary of the method: as §1
# Gal6S(b1-3)GlcNAc6S = molecular target: Gal6S(b1-3)GlcNAc6S
# Summary of the method: as §1
# Gal6S(b1-4)GlcNAc6S = molecular target: Gal6S(b1-4)GlcNAc6S
# Summary of the method: as §1
# [24] = molecular target: GalNAc(a1-3)GalNAc(b1-3)Gal(a1-4)Gal(b1-4)Glc
# Summary of the method: as §1
# [25] = molecular target: GalNAc(b1-4)GlcNAc(b1-2)Man
# Summary of the method: as §1
# [26] = molecular target: GlcA3S(b1-3)Gal(b1-4)GlcNAc(b1-3)Gal(b1-4)Glc
# Summary of the method: as §1
binder,measurement,setting,value
PpFlo1 (Pichia pastoris) (protein) MGSSHHHHHHSSGLVPRGSHMQESGDGDISDSAYACDIDATRYDGFNATIYEFQPGDGRLTRDPVFMSTGYLNRTQLHSITGVTDPGFSIYTPGVPTTTLYGIPNVNWENLLLELKGYFRAEVSGDYGLSLRNIDDSAILFFGKETAFQCCNENSISNEASTDYSLFTIFRQEGDETTNLDSFTYTQYLEAGKYYPVRTFFVNIERHAVFNFTMTLPDGTELTDFHNYIYQFGALDEEQCQA,glycan array binding signal (z-score),[1],-0.068
same,glycan array binding signal (z-score),Fuc(a1-2)Gal(b1-4)Glc6S,-0.627
same,glycan array binding signal (z-score),[2],9.01
same,glycan array binding signal (z-score),[3],0.805
same,glycan array binding signal (z-score),[4],0.218
same,glycan array binding signal (z-score),[5],-0.279
same,glycan array binding signal (z-score),[6],-0.228
same,glycan array binding signal (z-score),[7],1.04
same,glycan array binding signal (z-score),[8],-0.244
same,glycan array binding signal (z-score),[9],3.23
same,glycan array binding signal (z-score),[10],2.04
same,glycan array binding signal (z-score),[11],7.08
same,glycan array binding signal (z-score),[12],3.09
same,glycan array binding signal (z-score),[13],-0.25
same,glycan array binding signal (z-score),Gal(b1-3)Gal,0.345
same,glycan array binding signal (z-score),[14],-0.55
same,glycan array binding signal (z-score),[15],3.27
same,glycan array binding signal (z-score),[16],-0.388
same,glycan array binding signal (z-score),[17],0.298
same,glycan array binding signal (z-score),[18],-0.323
same,glycan array binding signal (z-score),[19],0.235
same,glycan array binding signal (z-score),[20],-0.214
same,glycan array binding signal (z-score),[21],1.6
same,glycan array binding signal (z-score),[22],-0.266
same,glycan array binding signal (z-score),[23],0.345
same,glycan array binding signal (z-score),Gal3S6S(b1-4)GlcNAc6S,1.38
same,glycan array binding signal (z-score),Gal6S(b1-3)GlcNAc6S,2.66
same,glycan array binding signal (z-score),Gal6S(b1-4)GlcNAc6S,1.66
same,glycan array binding signal (z-score),[24],-0.647
same,glycan array binding signal (z-score),[25],-0.267
same,glycan array binding signal (z-score),[26],-0.4
